Source: the supplement of paper PMC4954754
± gives the uncertainty stated by the source.

What follows are molecules tested on HEK293T-Rex ERSE-FLuc (assay: ERSE-FLuc reporter activation, triplicate confirmation, relative to 500 nM thapsigargin (% of thapsigargin); higher = stronger ATF6/ERSE reporter activation). Details: 6.8 µM; 18 h; screen: confirmation.
Procedure: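 HEK293T-Rex cells stably expressing the ERSE-firefly luciferase (BiP promoter, ATF6-preferring) or XBP1-splicing Renilla luciferase (IRE1/XBP1s) reporter, 1536-well plates, compound at 6.8 µM for 18 hr at 37 °C; luminescence read […] and expressed as % activation = 100*(compound - median DMSO)/(median 500 nM thapsigargin - median DMSO). Primary screen was single-pass; confirmation screen in triplicate (mean ± SD).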

| Structure (SMILES) | ERSE-FLuc reporter activation |
| --- | --- |
| Oc1ccc(/C=N/Nc2cccc3cccnc23)cc1O | 33.1 ± 4.8 |
| O=C(/C=C/c1ccccc1)Nc1ccc(Cl)cn1 | 27.9 ± 6.3 |
| OCCNc1nc(Nc2ccc(Br)cc2)nc2ccccc12 | 54.2 ± 16 |
| Nc1ccccc1NC(=O)c1ccc(C(=O)Nc2ccccc2N)cc1 | 25.1 ± 3.8 |
| O=C(N/N=C/c1cccc(O)c1O)c1ccccc1I | 25.6 ± 5.4 |
| Nc1c(C(=O)Nc2ccccc2)sc2nc3c(cc12)CCCCC3 | 35.6 ± 5.3 |
| CC(=O)Nc1ccc2nc(-c3ccc(OC(C)=O)cc3)sc2c1 | 25.9 ± 3.6 |
| CCCCNC(=O)c1cc(-c2ccc(F)cc2)on1 | 40.8 ± 5.3 |
| O=C(COC(=O)c1ccc(O)c(O)c1)Nc1nc(-c2ccccc2)cs1 | 39.3 ± 5.9 |
| Nc1ccc2nc(/C=C/c3ccccc3)[nH]c2c1 | 36.7 ± 5.2 |
| Cc1nn(-c2ccc(F)cc2)c2ncc(C(=O)NCc3ccco3)c(Cl)c12 | 54.5 ± 3.9 |
| COc1ccc(/C=C/c2nc3cc([N+](=O)[O-])ccc3s2)cc1O | 25.5 ± 3.9 |
| N#Cc1c(NC(=O)c2cnccn2)sc2c1CCCC2 | 40.2 ± 22 |
| Nc1ccc2nc(-c3ccc(Cl)cc3)[nH]c2c1 | 33.6 ± 2.4 |
| COc1cccc(-c2nc3ccc(N)cc3[nH]2)c1 | 32.8 ± 4.8 |
| COc1cccc(C(=O)/C=C/Nc2cc(C)ccc2O)c1 | 116 ± 7.9 |
| Nc1ccc2nc(/C=C/c3ccco3)[nH]c2c1 | 40.9 ± 9.5 |
| O=C1c2cc(O)ccc2-c2ccc(O)cc21 | 25.6 ± 6 |
| CCOc1ccc(NC(=O)c2ccc3c(c2)OCO3)c([N+](=O)[O-])c1 | 30.1 ± 1.8 |
| Nc1ccccc1NC(=O)c1ccc(Cl)cc1 | 33.6 ± 4.6 |

| Structure (SMILES) | ERSE-FLuc reporter activation |
| --- | --- |
| O=[N+]([O-])c1ccc(N/N=C/c2ccccc2O)cc1 | 20.7 ± 2.3 |
| OCCNc1nc(Nc2ccc(Cl)c(Cl)c2)nc2ccccc12 | 87.6 ± 9.4 |
| O=C1N/C(=C/c2ccc(O)cc2)C(=O)N1c1ccccc1 | 66.4 ± 15 |
| O=[N+]([O-])c1ccc2nc(/C=C/c3ccccc3)[nH]c2c1 | 25.2 ± 1.7 |
| N#C/C(=C/c1ccc(O)c(O)c1)c1nc2ccccc2[nH]1 | 29.7 ± 1.1 |
| CCCCNC(=O)c1cc(-c2cccs2)on1 | 65.1 ± 6.3 |
| COc1cccc(-c2cc(C(=O)Nc3cc(C)ccc3O)no2)c1 | 43.9 ± 11 |
| O=C(N/N=C/c1ccc(O)c(O)c1)c1cccc(Cl)c1 | 32.8 ± 3.2 |
| Cc1ccc(O)c(NC(=O)c2cc(C(C)C)on2)c1 | 44.6 ± 1.3 |
| CCOc1ccc2nc(NC(=O)c3ccn(C)n3)sc2c1 | 30 ± 23 |
| COc1cc2ccccc2cc1C(=O)N/N=C/c1cccs1 | 25.7 ± 4.6 |
| CN(C)/C=N/C1=C(C#N)C(c2ccc3c(c2)OCO3)c2ccc3ccccc3c2O1 (stereo not given) | 26.1 ± 9.6 |
| O=C(NCCc1ccc(O)cc1)c1ccc2nc(-c3csc4ccccc34)sc2c1 | 103 ± 23 |
| O=C1/C(=C/c2ccc(O)c(O)c2)Oc2cc(O)ccc21 | 26.9 ± 5.9 |
| N#C/C(=C\c1ccc(O)c(O)c1)c1nc2ccccc2[nH]1 | 34.3 ± 1.3 |
| C=CCNC(=O)c1sc2nc3cc(C)c(C)cc3cc2c1N | 30.2 ± 5.3 |
| COC(=O)c1c(NC(=O)CCl)sc(C(=O)Nc2cccc([N+](=O)[O-])c2)c1C | 37.6 ± 7.8 |
| CN(C)c1ccc(C(=NO)c2ccc(N(C)C)cc2)cc1 | 28 ± 6.5 |
| O=C(N/N=C\c1ccccc1[N+](=O)[O-])c1[nH]nc2c1CCc1ccccc1-2 | 31.4 ± 3 |
| Cc1ccc(O)c(NC(=O)CCc2ccccc2)c1 | 63.24 ± 0.61 |
